A selection: hits, their analogues and other compounds. The true share with any hit is near 3.5%.
TEAD-YAP inh: TEAD-YAP interaction inhibition, primary screen, TEAD-YAP interaction inhibitor project, luminescence, HEK-TIYL cells; TEAD-Gal4/YAP UAS-luciferase luminescence; inhibition, % at 9.12 µM; actives 1.4% (n = 640,000); in the data active = inhibition above about 32%;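 also: 0% = median of test compound wells and 100% = reference inhibitor wells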
MITF inh: MITF inhibitors, primary screen, biochemical, AlphaScreen, human | Microphthalmia-associated transcription factor (Homo sapiens), O75030 | actives 0.91% (n = 650,000) | AlphaScreen MITF homodimerization, bead proximity signal | inhibition, % at 2.6 µM; in the data active = inhibition above about 50%;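 also: 0% = vehicle wells with protein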
Target sequence (O75030 whole entry, looked up): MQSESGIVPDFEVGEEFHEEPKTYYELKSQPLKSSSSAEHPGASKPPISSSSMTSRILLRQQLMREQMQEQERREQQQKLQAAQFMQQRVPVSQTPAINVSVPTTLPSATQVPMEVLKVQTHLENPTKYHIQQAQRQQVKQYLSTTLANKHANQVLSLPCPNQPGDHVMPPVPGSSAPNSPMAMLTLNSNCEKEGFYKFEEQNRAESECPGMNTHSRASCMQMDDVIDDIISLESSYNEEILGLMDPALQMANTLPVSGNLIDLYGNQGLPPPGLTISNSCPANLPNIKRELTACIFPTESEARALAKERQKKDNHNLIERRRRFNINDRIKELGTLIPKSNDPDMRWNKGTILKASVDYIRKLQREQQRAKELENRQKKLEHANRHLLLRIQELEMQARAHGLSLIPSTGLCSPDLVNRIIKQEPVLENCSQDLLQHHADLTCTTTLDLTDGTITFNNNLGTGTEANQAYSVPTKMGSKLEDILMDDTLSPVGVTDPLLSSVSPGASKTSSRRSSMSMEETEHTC
FBW7 activator: FBW7 E3 ligase activators, primary screen, biochemical, AlphaScreen, human. F-box/WD repeat-containing protein 7 (Homo sapiens), Q969H0. AlphaScreen FBW7–phospho-cyclin E peptide binding, activator screen. normalized activity (activation), % at 26.1 µM. actives 0.13% (n = 650,000); in the data active = normalized activity above about 1.9%;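 also: purified mutant Fbw7 with reduced substrate affinity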
GPR151 activ: activators of human GPR151, primary screen, cell-based, PathHunter beta-arrestin, luminescence. PathHunter beta-arrestin GPR151 cells. activation, % at 11.2 µM. actives 1% (n = 650,000); in the data active = activation above about 4.9%;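 also: 0% = median of compound wells and 100% = cells with positive control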
GPR151 confirm: GPR151 activators, triplicate retest, confirmation, cell-based, PathHunter beta-arrestin, luminescence; activation, % at 11.2 µM; shares compounds with GPR151 activ; GPR151 PathHunter beta-arrestin cells, 90 min; % of EA-reagent control over plate median; AID 1508609, 2020; 6,700 tested, under 10 active;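 active = mean percent activation across replicates above the confirmation screen cutoff of 4.91%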
GPR119 counter: GPR119 activators in beta-arrestin cells, counter-screen for GPR151 activator project, cell-based, PathHunter beta-arrestin, luminescence, triplicate; shares compounds with GPR151 activ; actives 0.3% (n = 6,700); AID 1508611, 2020; activation, % at 11.2 µM; 90 min; 0 = compound-well median, 100 = enzyme-acceptor control;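 active = mean percent activation in the counterscreen above 29.09%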;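 also: counterscreen on off-target GPR119 to flag nonselective hits from the GPR151 activator screen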
* hit, by the source's call; . = no result given.

SMILES | TEAD-YAP inh | MITF inh | FBW7 activator | GPR151 activ | GPR151 confirm | GPR119 counter
C1=C(c2nc3ccc(-c4ccncc4)cc3[nH]2)CCOc2ccccc21 | 8.2 | -0.5 | 0.2 | 10.0* | 0.7 | 20.7
CC(=O)c1ccc(OCCCC(=O)Nc2ccc(S(=O)(=O)N3CCCC3)cc2)cc1 | 3.5 | 12.6 | 0.7 | -0.6 | . | .
Cc1cccc(CNC(=O)CC2C(=O)NCCN2Cc2c(F)cccc2Cl)n1 (stereo not drawn) | 9.4 | -2.5 | 0.0 | 5.1* | 0.7 | 5.5
CCOc1ccc2nc(Nc3nc(C)cc(-c4ccccc4)n3)nc(C)c2c1 | -10.6 | -5.1 | -0.1 | -0.1 | . | .
COC(=O)C1C(=O)NC(SC)=C(C#N)C1c1ccccc1OC (stereo not drawn) | 7.7 | 0.8 | 0.0 | -0.5 | . | .
O=C(NC1=NCCS1)c1sc2cc(F)ccc2c1Cl | . | . | . | 7.4* | 1.3 | -5.3
CC(C)Oc1ccc(C2CC(=O)NC(=O)C2)cc1 | 0.4 | 23.8 | 0.6 | 6.7* | -0.3 | 13.0
CCOC(=O)c1c(C)[nH]c(C(=O)CSc2nnc(NCc3ccccc3)s2)c1C | 3.7 | 10.9 | 0.1 | 1.9 | . | .
Cc1noc(C)c1C(=O)NCC1Cc2cc(-c3ccc(S(C)(=O)=O)cc3)ccc2O1 (stereo not drawn) | 7.9 | -13.4 | -0.1 | 0.1 | . | .
CC(C)CCn1c(=O)c2cccnc2n(Cc2cccc(F)c2)c1=O | -8.5 | -7.8 | 0.0 | 11.6* | -0.7 | -3.8
COc1ccc(C2CC(C(F)(F)F)n3nc(C(=O)NCc4cccs4)c(Cl)c3N2)cc1OC (stereo not drawn) | 14.1 | 4.7 | -0.1 | -0.4 | . | .
O=C(Nc1ccc([N+](=O)[O-])cc1Cl)c1ccccc1Cl | -10.6 | -17.5 | 0.0 | 8.1* | 1.2 | 11.4
Cc1ccc(N2CC(C(=O)N3CCCCCC3)CC2=O)cc1 (stereo not drawn) | -10.0 | -0.8 | 0.0 | 4.9* | 0.1 | -7.8
COc1ccc(C2C(C(C)=O)=C(C)N=c3s/c(=C/c4ccc(OCc5cccc6ccccc56)cc4)c(=O)n32)cc1 (stereo not drawn) | 5.2 | 2.6 | -0.1 | 1.5 | . | .
O=C(Nc1ccc(Br)cc1)c1ccc(N2C(=O)C3CCCCC3C2=O)cc1 (stereo not drawn) | -2.2 | -5.9 | 0.0 | 0.0 | . | .
COC(=O)c1ccccc1S(=O)(=O)N1CCCC(c2nc(-c3ccc(C)o3)no2)C1 (stereo not drawn) | -8.5 | 21.0 | 0.9 | 2.3 | . | .
Cc1cc(Cl)c(OCCCN2CCOCC2)c(Br)c1 | -7.2 | 27.8 | 0.0 | -0.8 | . | .
CCC1=NN(C(=O)Cc2ccccc2)C(O)(c2ccccc2)C1 (stereo not drawn) | -5.3 | 6.1 | 0.1 | 6.9* | -0.2 | 6.8
COc1ccc(CCNC(=O)c2nnn(Cc3ccc(SC)cc3)c2N)cc1OC | 6.4 | -5.1 | -0.2 | 0.2 | . | .
O=C(NCc1nc2ccccc2[nH]1)c1cccc(-c2ccccc2)n1 | 8.0 | -3.1 | 0.1 | 7.1* | 1.3 | -2.8
O=C(CCN1CCN(C2c3ccccc3-c3ccccc32)CC1)Nc1ccc(F)cc1 | -6.2 | -1.4 | -0.1 | 6.8* | -0.1 | 8.2
Cc1ccc2[nH]c(=O)c(CN(CC3COCCO3)S(=O)(=O)c3ccc(F)cc3)cc2c1 (stereo not drawn) | -12.1 | 11.1 | 0.5 | 5.3* | -0.8 | 0.0
CCOC(=O)CSc1ccc(C(=O)N(CC)CC)cc1[N+](=O)[O-] | -0.9 | -5.4 | 0.1 | 6.8* | 0.1 | -7.5
c1cncc(-c2nc(-c3ccncc3)cc(N3CCCCC3)n2)c1 | 15.9 | 13.2 | 0.0 | 5.2* | -1.1 | -8.4
COCCCNC(=O)CN(c1ccc(I)cc1)S(C)(=O)=O | 0.4 | 11.5 | 0.3 | 6.7* | -0.1 | 11.3
SMILES | TEAD-YAP inh | MITF inh | FBW7 activator | GPR151 activ | GPR151 confirm | GPR119 counter
COc1ccccc1S(=O)(=O)Cc1ccc(C(=O)N2CCOCC2)o1 | -17.4 | -7.4 | 0.2 | 46.2* | 0.1 | 6.0
CCCc1c(C(=O)N[C@H]2C[C@H]3C(=O)N[C@@H](CCC)C(=O)N3C2)cnn1-c1ccccc1 | -4.1 | -15.1 | 0.1 | 1.0 | . | .
COc1ccc(Cc2nnc(SCC(=O)Nc3ccc(C)c([N+](=O)[O-])c3)o2)cc1 | 8.5 | 9.9 | -0.1 | 7.4* | -0.1 | -8.5
Cc1ccc(NC(=O)CSc2nnc(NC(=O)CSc3nnc4n(N)cnn34)s2)cc1 | 12.0 | 9.9 | 0.0 | -1.0 | . | .
O=c1c2c3c(sc2ncn1/N=C/c1ccc(O)c(O)c1O)CCCC3 | -7.3 | 58.2* | -0.3 | 5.4* | -1.0 | -9.8
CCOc1ccc2nc(Nc3nccc(C)n3)nc(C)c2c1 | -23.0 | 1.2 | 0.3 | 9.0* | 0.2 | 5.1
O=[N+]([O-])c1cccc(CN2CCN(C3CCN(Cc4ccccc4)CC3)CC2)c1 | 3.9 | 46.4 | 0.1 | 1.0 | . | .
Cc1cnc(N2CCN(c3ccccn3)CC2)nc1Nc1ccccc1 | -3.1 | 5.8 | -0.1 | -0.9 | . | .
Cc1ccc(NC(=O)CSc2nc(=O)n(Cc3ccco3)c3c2CCC3)cc1F | 1.9 | -13.6 | 0.0 | 6.6* | -1.7 | -18.2
NC(=O)N/N=C\c1cccc([N+](=O)[O-])c1 | 0.3 | 9.6 | 0.0 | 7.6* | -0.9 | -4.2
Cc1ccc(/C=C(/C#N)c2ccc(C#N)cc2)o1 | -34.5 | 16.2 | 0.0 | -0.2 | . | .
COc1ccc(OC)c(CN2CCC(C(N)=O)CC2)c1 | 0.6 | 2.1 | -0.1 | 1.6 | . | .
CCOC(=O)COc1ccccc1OCC | 4.8 | 2.5 | 0.1 | 2.4 | . | .
CCOCCCNC(=O)c1cc([N+](=O)[O-])ccc1Cl | 6.3 | 10.5 | -0.1 | 22.7* | 0.7 | -4.5
CCOC(=O)C(C#N)=C(c1ccccc1)c1ccccc1 | 5.3 | -7.6 | 0.0 | 0.1 | . | .
Cc1ccccc1OCc1n[nH]c(=S)n1C | 4.7 | -5.8 | -0.1 | 7.2* | -0.3 | -0.8
COc1ccccc1-c1noc(-c2ccccc2C)n1 | -13.8 | 10.8 | 0.1 | -1.2 | . | .
CCn1cc(CN2CCC(C(=O)Nc3ccccc3-c3cccc(OC)c3)CC2)c(C)n1 | -12.2 | 1.3 | -0.1 | -1.1 | . | .
CC1CNc2ccccc2N=C1N1CCOCC1 (stereo not drawn) | 9.3 | 1.0 | 0.1 | 0.2 | . | .
Cc1ccc(-c2nnc(Nc3ccc(Br)cc3)c3ccccc23)cc1S(=O)(=O)N1CCOCC1 | 2.8 | -9.6 | -0.3 | 5.0* | 0.4 | 1.9
O=C(CN1CCN(S(=O)(=O)c2ccc(Cl)cc2)CC1)c1ccc(F)cc1 | -5.5 | -7.1 | 0.0 | 14.7* | -0.6 | -6.1
Nc1cc(Oc2ccccc2)ncn1 | 1.1 | 7.1 | 0.0 | 2.8 | . | .
CCCCn1c(=O)[nH]c(=O)c2c1nc(-c1ccc(C)c([N+](=O)[O-])c1)n2CC | -11.0 | 10.5 | 0.5 | -0.2 | . | .
COc1ccc(S(=O)(=O)Nc2cccnc2)cc1C | 16.1 | -0.2 | 0.3 | -1.1 | . | .

Screening data deposited in PubChem BioAssay by The Scripps Research Institute Molecular Screening Center.
